From PubChem BioAssay (NCI)
About 83,000 compounds went through this panel and 20% of them were active in at least one assay; those are over-represented in the sample as a whole.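 Results are percent growth after 48 hours of single-concentration exposure. 100 means growth as in untreated cells, lower positive values show inhibition; negative values down to -100 show cell death.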 A number with no mark means an inactive call. The source made the active and inactive calls. Rule for the calls: active = growth percent below 10; inactive = the rest.

Assays:
Test in all cases: NCI-60 one-dose screen, 48 h (100 = growth as untreated, 0 = no growth, -100 = all killed)
Conditions in all cases: 10 µM unless noted
SR leukemia = test system: SR leukemia
RPMI-8226 leukemia = test system: RPMI-8226 leukemia
OVCAR-8 ovarian = test system: OVCAR-8 ovarian
OVCAR-5 ovarian = test system: OVCAR-5 ovarian
OVCAR-4 ovarian = test system: OVCAR-4 ovarian
SK-OV-3 ovarian = test system: SK-OV-3 ovarian
IGROV1 ovarian = test system: IGROV1 ovarian
OVCAR-3 ovarian = test system: OVCAR-3 ovarian
HS 578T breast = test system: HS 578T breast
NCI/ADR-RES ovarian = test system: NCI/ADR-RES ovarian
T-47D breast = test system: T-47D breast
BT-549 breast = test system: BT-549 breast
MDA-MB-435 melanoma = test system: MDA-MB-435 melanoma
SW-620 colon = test system: SW-620 colon
MCF7 breast = test system: MCF7 breast
HCT-116 colon = test system: HCT-116 colon
HCC-2998 colon = test system: HCC-2998 colon
KM12 colon = test system: KM12 colon

Structure (SMILES)	growth (SR leukemia)	growth (RPMI-8226 leukemia)	growth (OVCAR-8 ovarian)	growth (OVCAR-5 ovarian)	growth (OVCAR-4 ovarian)	growth (SK-OV-3 ovarian)	growth (IGROV1 ovarian)	growth (OVCAR-3 ovarian)	growth (HS 578T breast)	growth (NCI/ADR-RES ovarian)	growth (T-47D breast)	growth (BT-549 breast)	growth (MDA-MB-435 melanoma)	growth (SW-620 colon)	growth (MCF7 breast)	growth (HCT-116 colon)	growth (HCC-2998 colon)	growth (KM12 colon)
Cc1ccc(S(=O)(=O)n2cc(C3C(Cl)C(=O)N3c3ccc(N4CCOCC4=O)cc3)c3ccccc32)cc1 (stereo unspecified)	24.6%	21.6%	55.5%	78.5%	52.4%	93.9%	72.6%	30.4%	41.8%	32.6%	51%	48.3%	-21.2% (active)	26.1%	20.8%	16.5%	86.6%	85.6%
CCCCC(=O)Nc1ncc(Cc2ccccc2Cl)s1	25.8%	49.2%	49%	59%	68.1%	63.3%	45.4%	30.1%	31.3%	23.7%	34.1%	47.1%	-31.8% (active)	24.5%	17.8%	21.2%	52.6%	25.2%
COc1cc(OC)cc(C2C(C#N)=C(N)Oc3c2ccc2ccc(O)cc32)c1 (stereo unspecified)	12.6%	8.83% (active)	18.1%	33.1%	55.6%	42.3%	14.3%	-16% (active)	53.2%	-8.97% (active)	58.4%	26.2%	4.98% (active)	26.1%	7.95% (active)	4.25% (active)	7.75% (active)	5.84% (active)
CCCCCSB(SCCCCC)c1ccccc1	98.5%	100%	97%	101%	100%	104%	97.1%	109%	109%	98.4%	94.3%	105%	103%	100%	104%	106%	88.7%	107%
O=C(c1ccc(Cl)cc1Cl)N1c2ccccc2Sc2ccccc21	32.2%	55.3%	50.7%	71.4%	81.9%	69.1%	60.9%	58.9%	95.9%	60.9%	67.3%	54.6%	47.9%	38.3%	52.4%	22.8%	64.6%	49.8%
C=CC(=O)NCCOc1cccc(Nc2cc(NCCCNC(=O)C3CCC3)c(Br)cn2)c1	-10.1% (active)	-22.8% (active)	4.84% (active)	2.75% (active)	-20.6% (active)	-54.4% (active)	2.28% (active)	-25.5% (active)	-18.4% (active)	39.5%	-10.5% (active)	-59.5% (active)	-1.47% (active)	2.26% (active)	1.91% (active)	4.97% (active)	-43.7% (active)	5.83% (active)
CC(/C=C1\SC(=S)N(CC(=O)NC(Cc2c[nH]c3ccccc23)C(=O)O)C1=O)=C\c1ccccc1 (stereo unspecified)	108%	105%	100%	102%	101%	105%	101%	108%	103%	103%	106%	105%	104%	104%	94.8%	112%	103%	107%
C#CCn1cnc2c(Nc3cccc(NC(=O)CCl)c3)ncnc21	9.78% (active)	10.4%	50%	43.7%	26.9%	49.6%	7.54% (active)	31.6%	50%	49.1%	34.7%	35.1%	22.6%	20.6%	14.1%	12.9%	77.6%	37.7%
CN(C)Cc1ccc(C(=O)Nc2ccc3ncnc(Nc4ccc(Oc5cccc(F)c5)c(Cl)c4)c3c2)cc1	-18.1% (active)	-24.7% (active)	14.2%	-28.7% (active)	-24.4% (active)	19%	-50.7% (active)	-24.2% (active)	-11.7% (active)	22.7%	10%	80.2%	-89.4% (active)	-73.1% (active)	-62.1% (active)	-39.7% (active)	-65.3% (active)	-5.02% (active)
COc1ccc2c(c1)c(-c1cc(-c3cn(C)c4ccc(OC)cc34)on1)cn2C	104%	84.6%	97.5%	78.5%	112%	93.3%	87.4%	107%	90.3%	95.4%	80.9%	127%	116%	91.8%	89%	89.1%	101%	106%
O=C(CCCCCCN1CC(=O)N2[C@@H](C3CCCCC3)c3[nH]c4ccccc4c3C[C@H]2C1=O)NO	11.5%	39.5%	54.1%	66.6%	84.6%	71.5%	29%	71.1%	70.2%	105%	44.2%	80.6%	60.6%	47%	51.6%	27%	94%	81.3%
CCn1c2ccc(O)cc2c2c(C)c3c[n+](C(C)C)ccc3c(C)c21	11.9%	27.8%	37.6%	83.6%	43.2%	89.8%	50.8%	19.5%	34.8%	66.5%	-15.4% (active)	9.02% (active)	28.5%	25.6%	17.8%	37.3%	42.6%	15%
COc1cccc(OC)c1Oc1c(-c2nc3ccccc3s2)c(C)nn1-c1ccccc1	6.99% (active)	57.6%	72.2%	73.8%	63.4%	75.3%	46.5%	89.6%	78.3%	64.7%	42.1%	36.3%	88.1%	88%	82.1%	53.8%	81.9%	59.7%
COc1cc(Nc2c3ccc(Cl)cc3nc3ccc(OC)cc23)c2ncccc2c1	19.8%	55.5%	46.1%	70.2%	20.3%	52.5%	32.2%	33.9%	65.1%	53.9%	48.6%	56.2%	65.6%	45.7%	40.3%	26%	44.8%	39.3%
COc1cccc(/C=C2\COc3ccc(O)cc3C2=O)c1	5.49% (active)	-24.8% (active)	80.7%	101%	95%	114%	84.4%	78.4%	91.1%	89.9%	47.5%	78%	52.8%	18.1%	4.96% (active)	32.8%	115%	43.7%
NC(=S)N/N=C/c1cn(-c2ccccc2)nc1-c1cc2ccccc2oc1=O	12.2%	33.4%	64.5%	88.1%	79.2%	83.2%	46.7%	34.4%	64.4%	48.6%	47.8%	42.5%	-47.5% (active)	22.7%	33.3%	27.2%	88.4%	30.9%
CCn1cc(C2=C(c3cn(C)c4ncccc34)C(=O)NC2=O)c2cccnc21	59.4%	85.2%	82.5%	102%	69.3%	41.6%	64.5%	64.7%	32%	78.2%	29.8%	32.9%	65%	92.4%	38.3%	70.9%	91.4%	46.7%
